# Results published in PubChem BioAssay (EPA / NIEHS).
# Values joined by “and” are separate entries in the source; they are usually repeats but may differ in a detail not shown here. Equal entries are not always repeated. A structure can be active in one record and inactive in another. Active and inactive are the calls of the source. Rule for the calls: active = hit-call score of the fitted dose curve at least 0.9, where 1 is the maximum; inactive = score below 0.9.
# Read-out: Matrix Metallopeptidase 3 (MMP3), MMP3 (gene 4314)
# Assay: BSK_BF4T_MMP3: BioMAP Diversity Plus: BF4T Assay for Matrix Metallopeptidase 3 (MMP3) Biomarker Activity (AID 2284271)
# Conditions: primary human bronchial epithelial cells with fibroblasts
# Procedure: BSK_BF4T is a cell-based, multiplexed-readout assay that uses bronchial epithelial cells and dermal fibroblasts, a human vascular primary cell, with measurements taken at 24 hours after chemical dosing in a microplate: 96-well plate.BSK_BF4T_MMP3 is an assay component measured in the BSK_BF4T assay. It measures MMP-3 antibody related to regulation of gene expression using ELISA technology.Data from the assay component BSK_BF4T_MMP3 was analyzed at the endpoint, BSK_BF4T_MMP3, in the positive analysis fitting direction relative to DMSO as the negative control and baseline of activity. Using a type of binding reporter, gain or loss-of-signal activity can be used to understand protein changes. To generalize the intended target to other relatable targets, this assay endpoint is annotated to the 'protease' intended target family, where the subfamily is 'matrix metalloproteinase'.
# The levels of cell surface (or secreted, indicated by the prefix "s") biomarker endpoints were measured by ELISA. Overt cytotoxicity to cells in confluent adherent cultures (all systems other than the BT system) was assessed by measuring total protein levels using sulforhodamine B (SRB) staining in parallel cultures at the time of biomarker measurements, indicated as SRB endpoints. For proliferation assays for adherent cell types, individual cell types are cultured at sub-confluence and relative cell numbers quantified by SRB staining at time points optimized for each system (48 h: 3C and CASM3C systems; 72 h: BT and HDF3CGF systems; 96 h: SAg system). SRB was performed by staining cells with 0.1% SRB after fixation with 10% TCA and reading wells at 560 nm.Viability and proliferation of PBMC (T cells) was quantified by Alamar Blue reduction for the SAg and BT systems. For PBMC viability (referred to as PBMC Cytotoxicity within the assay endpoint names), cells were plated (75,000/well in a 96-well plate) and then chemical samples added for 1 h before addition of activators, SEB and TSST-1 (20 ng/mL final concentration each). Cells were incubated for 90 h. Then, Alamar Blue (20 uL/well) (Invitrogen, Cat DAL1100) was added for 6 h, and the plates were read with a fluorescence microplate reader at 546/580 nm (excitation/emission). For PBMC proliferation, cells were plated and activated as above but incubated for only 16 h prior to addition of Alamar Blue. Plates were read after 6 h.
Compound,outcome,AC50
C=CC(=O)OCC(F)(F)C(F)(F)C(F)(F)COC(=O)C=C,inactive,
O=S(=O)(Cl)C(F)(F)C(F)(F)C(F)(F)C(F)(F)C(F)(F)C(F)(F)C(F)(F)C(F)(F)F,inactive,
CCN(CCO)S(=O)(=O)C(F)(F)C(F)(F)C(F)(F)C(F)(F)C(F)(F)C(F)(F)C(F)(F)C(F)(F)F,inactive,24 µM (active)
OCC(F)(F)C(F)(F)C(F)(F)C(F)(F)C(F)(F)C(F)(F)C(F)(F)C(F)(F)CO,inactive,19.3 µM (active)
O=C(O)CCC(F)(F)C(F)(F)C(F)(F)C(F)(F)C(F)(F)C(F)(F)C(F)(F)F,inactive,
CN(C(=O)C(F)(F)C(F)(F)C(F)(F)F)[Si](C)(C)C,inactive,
CNS(=O)(=O)C(F)(F)C(F)(F)C(F)(F)C(F)(F)C(F)(F)C(F)(F)C(F)(F)C(F)(F)F,inactive,13.3 µM (active)
O=C(O)C(F)(F)C(F)(F)C(F)(F)C(F)(F)C(F)(F)C(F)(F)C(F)F,inactive,
O=C(O)C(F)(F)C(F)(F)C(F)(F)OC(F)(F)F,inactive,
NC(=O)C(F)(F)C(F)(F)C(F)(F)C(F)(F)C(N)=O,inactive,
NS(=O)(=O)C(F)(F)C(F)(F)C(F)(F)C(F)(F)C(F)(F)C(F)(F)F,inactive,49.5 µM (active)
OCCCCC(F)(F)C(F)(F)C(F)(F)C(F)(F)F,inactive,
O=S(=O)(O)CCC(F)(F)C(F)(F)C(F)(F)C(F)(F)C(F)(F)C(F)(F)C(F)(F)C(F)(F)F,inactive,
O=S(=O)(OCC(F)(F)F)C(F)(F)C(F)(F)C(F)(F)C(F)(F)F,inactive,
NCC(F)(F)C(F)(F)C(F)(F)C(F)(F)C(F)(F)C(F)(F)F,inactive,
OCC(F)(F)C(F)(F)C(F)(F)C(F)(F)C(F)(F)C(F)(F)CO,inactive,
NCC(F)(F)C(F)(F)C(F)(F)C(F)(F)C(F)(F)C(F)(F)C(F)(F)C(F)(F)F,inactive,
C=CC(=O)OCCC(F)(F)C(F)(F)C(F)(F)C(F)(F)F,inactive,

Compound,outcome,AC50
O=S(=O)(O)CCC(F)(F)C(F)(F)C(F)(F)C(F)(F)F,inactive,
OCC(O)CC(F)(F)C(F)(F)C(F)(F)C(F)(F)C(F)(F)C(F)(F)C(F)(F)C(F)(F)F (stereo not given),inactive,
O=C(O)C(F)(F)C(F)(F)C(F)(F)C(=O)O,inactive,
FC(F)(F)C(F)(F)C(F)(F)CC1CO1 (stereo not given),inactive,
FC(F)(F)C(F)(F)C(F)(F)C(F)(F)C(F)(F)C(F)(F)CC[Si](Cl)(Cl)Cl,inactive,0.211 µM (active)
C[Si](Cl)(Cl)CCC(F)(F)C(F)(F)C(F)(F)C(F)(F)C(F)(F)C(F)(F)F,inactive,
NC(O)(C(F)(F)F)C(F)(F)F,inactive,
O=C(O)C(F)(F)OC(F)(F)C(F)(F)OC(F)(F)C(F)(F)OC(F)(F)F,inactive,
FC(F)(F)C(F)(F)C(F)(F)C(F)(F)C(F)(F)C(F)(F)C(F)(F)CCI,inactive,
O=C(F)C1(F)C(F)(F)C(F)(F)C(F)(F)C(F)(F)C1(F)F,inactive,
OCC(O)CC(F)(F)C(F)(F)C(F)(F)C(F)(F)F (stereo not given),inactive,
OCCCC(F)(F)C(F)(F)C(F)(F)C(F)(F)C(F)(F)C(F)(F)C(F)(F)C(F)(F)F,,40.1 µM (active) and 40.6 µM (active)
NC(=O)C(F)(F)C(F)(F)C(F)(F)F,inactive,
O=C(Cl)C(F)(F)C(F)(F)C(F)(F)C(F)(F)C(F)(F)C(F)(F)F,inactive,
CO[Si](C)(CCC(F)(F)C(F)(F)C(F)(F)C(F)(F)C(F)(F)C(F)(F)F)OC,inactive,
O=C(Cl)C(F)(F)C(F)(F)C(F)(F)C(F)(F)C(F)(F)C(F)(F)C(F)(F)F,inactive,
OC(O)C(F)(F)C(F)(F)F,inactive,
